USP17 inh: inhibitors of human USP17 deubiquitinase | Ubiquitin carboxyl-terminal hydrolase 17-like protein 5 (Homo sapiens), A8MUK1 | purified USP17, Ub-rhodamine cleavage fluorescence, 3 h | inhibition, % at 50 µM | 6.5% of 47,000 active | AID 1645855, 2021
USP10 inh: inhibitors of human USP10 deubiquitinase | Ubiquitin carboxyl-terminal hydrolase 10 (Homo sapiens), Q14694 | purified USP10, Ub-rhodamine fluorescence, 60 min | inhibition, % at 20 µM | 1.1% of 47,000 active | AID 1645856, 2021
USP30 inh: inhibitors of human USP30 deubiquitinase; Ubiquitin carboxyl-terminal hydrolase 30 (Homo sapiens), Q70CQ3; purified USP30, Ub-rhodamine cleavage fluorescence; inhibition, % at 25 µM; 5.3% of 47,000 active
USP8 block: inhibitors of human USP8 deubiquitinase; 4.2% of 47,000 active; purified USP8, Ub-rhodamine cleavage fluorescence, 30 min; inhibition, % at 20 µM; AID 1645853, 2021; Ubiquitin carboxyl-terminal hydrolase 8 (Homo sapiens), P40818
Target sequence (P40818 whole entry, looked up): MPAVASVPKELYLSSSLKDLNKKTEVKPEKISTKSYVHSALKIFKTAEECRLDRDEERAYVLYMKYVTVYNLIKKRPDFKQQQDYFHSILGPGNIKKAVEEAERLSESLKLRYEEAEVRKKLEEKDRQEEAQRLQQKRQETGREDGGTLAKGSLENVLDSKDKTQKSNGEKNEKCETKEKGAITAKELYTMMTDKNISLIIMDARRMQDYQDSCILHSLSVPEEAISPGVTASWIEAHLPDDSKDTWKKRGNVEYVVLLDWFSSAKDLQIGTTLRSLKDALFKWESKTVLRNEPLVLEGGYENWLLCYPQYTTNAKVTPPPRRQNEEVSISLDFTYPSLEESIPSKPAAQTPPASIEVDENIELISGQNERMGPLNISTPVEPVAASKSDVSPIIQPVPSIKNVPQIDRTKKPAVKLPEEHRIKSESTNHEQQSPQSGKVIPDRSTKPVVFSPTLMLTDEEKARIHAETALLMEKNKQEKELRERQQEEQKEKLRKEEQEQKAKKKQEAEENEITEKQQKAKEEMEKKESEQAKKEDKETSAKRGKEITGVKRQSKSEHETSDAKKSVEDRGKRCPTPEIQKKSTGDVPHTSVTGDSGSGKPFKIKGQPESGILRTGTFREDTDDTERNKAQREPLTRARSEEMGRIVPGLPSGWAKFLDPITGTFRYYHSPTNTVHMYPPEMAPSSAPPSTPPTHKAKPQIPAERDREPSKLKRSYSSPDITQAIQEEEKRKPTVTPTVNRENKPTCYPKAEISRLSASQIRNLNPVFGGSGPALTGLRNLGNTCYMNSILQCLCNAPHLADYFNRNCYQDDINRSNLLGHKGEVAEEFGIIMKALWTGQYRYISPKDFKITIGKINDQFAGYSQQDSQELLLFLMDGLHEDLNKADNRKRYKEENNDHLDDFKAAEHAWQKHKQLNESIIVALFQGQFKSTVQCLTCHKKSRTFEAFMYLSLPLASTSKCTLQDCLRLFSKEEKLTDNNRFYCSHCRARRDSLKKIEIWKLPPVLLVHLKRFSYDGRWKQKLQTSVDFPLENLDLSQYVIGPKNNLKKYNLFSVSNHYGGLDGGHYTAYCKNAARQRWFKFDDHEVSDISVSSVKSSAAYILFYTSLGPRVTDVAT
USP28 inh: inhibitors of human USP28 deubiquitinase. Ubiquitin carboxyl-terminal hydrolase 28 (Homo sapiens), Q96RU2. purified USP28, Ub-rhodamine cleavage fluorescence, 30 min. inhibition, % at 25 µM. 3% of 47,000 active. AID 1645857, 2021
* hit, by the source's call; . = no result shown. Sampled rows, rich in hits. Any-hit rate of the full collection: about 13%. Cut-off read from the data, not from the text of the source: active = inhibition above about 30%; inactive = the rest.

SMILES	USP17 inh	USP10 inh	USP30 inh	USP8 block	USP28 inh
O=C1c2ccccc2S(=O)(=O)N1Cc1ccc2nsnc2c1	4.4	0.5	22.8	14.9	35.3*
COc1ccc2c(c1)CCc1c-2n[nH]c1C(=O)Nc1ccc(F)cc1C	15.4	1.9	30.5*	16.0	6.1
COc1ccccc1CN1C[C@H]2NC(=O)c3ccccc3C(=O)[C@@]2(C)C1	0.9	0.2	-11.2	3.4	-1.4
N#Cc1cccc(NC(=O)c2ccc3c(=O)n4c(nc3c2)CCCCC4)c1	36.2*	3.3	28.6	24.7	22.9
Cc1cc(C)c2c(=O)n(CC(=O)NCCc3ccccc3)c(=O)n(C)c2n1	-11.7	-0.2	-61.8	-4.7	-13.8
COc1ccc2c(c1)c(=O)c(S(=O)(=O)c1ccc(F)cc1)cn2Cc1cccc(F)c1	16.3	38.6*	24.7	25.4	0.4
COc1c2c(cc3c1C(CC(=O)c1c(O)c(OC)c4occc4c1OC)[N+](C)(C)CC3)OCO2 (stereo unspecified)	29.8	-1.5	38.7*	28.0	13.0
Cc1ccc(N2CCCn3c2nc2c3c(=O)n(CCc3ccccc3)c(=O)n2C)cc1	11.4	3.3	31.1*	-8.9	7.6
CN(C(=O)CSc1nnc(-c2cc3ccccc3n2C)o1)c1ccccc1	8.1	9.4	52.1*	17.9	9.6
CC(C)c1ccc(S(=O)(=O)N2CCCC(c3nc(-c4cccnc4)no3)C2)cc1 (stereo unspecified)	51.7*	6.0	82.0*	2.6	21.0
CN1C(=O)COc2ccccc2CCCC[C@@H]2[C@H]1CCCN2C(=O)c1n[nH]c2c1CCC2	6.4	0.6	30.8*	9.5	12.0
CCC(=O)N1CCCc2ccc(NC(=O)c3cccc(OC)c3)cc21	-6.0	-3.0	-6.1	-11.2	37.3*
COc1ccc(-c2nnc(SCC(=O)Nc3ccc4[nH]c(=O)[nH]c4c3)n2C)cc1	12.8	-1.7	5.0	37.9*	1.3
O=C(NCc1ccc(N2CCOCC2)nc1)c1ccccc1Cl	-11.3	-1.4	-3.7	-6.2	-5.9
Cc1ccc(N(Cc2nc3nc(C)cc(C)n3n2)C(=O)Cc2ccc(Cl)cc2)cc1	2.8	-2.7	14.1	10.3	0.1
Cc1cc(C)c2cc(CN(CCc3ccccc3)C(=O)Nc3ccccc3)c(=O)[nH]c2c1	61.6*	-1.0	-36.1	-8.7	-7.1
O=C(NC[C@@H]1OC[C@H]2CN(Cc3ccccn3)CC[C@H]21)c1ccno1	-20.4	-5.5	-84.7	-6.7	-24.6
COc1cc(O)c2c(O)c3c(cc2c1)C[C@@]1(O)CC(=O)C(C(N)=O)=C(O)[C@@]1(O)C3=O	30.3*	10.7	-120.2	-8.6	41.3*
COCCN1C(=O)c2ccccc2C(C(=O)Nc2ccccn2)C12CCCCC2 (stereo unspecified)	0.0	-6.0	-30.4	-18.4	-6.2
O=C(c1cn(-c2cc(-c3nc(C4CC4)no3)ccn2)cn1)N1CCOCC1	4.8	0.0	20.1	11.8	2.5
O=C(Nc1cc(Cl)ccc1-n1cncn1)c1ccc(S(=O)(=O)N2CCCC2)cc1	22.7	-0.7	65.6*	-0.9	18.0
CC(=O)Nc1c2sscc-2[nH]c1=O	-19.6	-0.4	70.5*	-0.1	3.8
COc1cccc(-n2nnc(-c3nnc(-c4ccccc4C)o3)c2C)c1	-1.7	5.2	48.8*	-17.4	1.8
C[C@@H](NS(=O)(=O)c1ccc(F)c(Cl)c1)C(=O)NCc1cscn1	-0.7	0.0	-0.2	0.5	-2.9
Nc1c(-c2ccccn2)nsc1C(=O)NCc1ccccc1	17.6	2.6	1.9	5.4	19.7
SMILES	USP17 inh	USP10 inh	USP30 inh	USP8 block	USP28 inh
CSc1cccc(NC2c3ccccc3C(=O)N2c2ccccc2C)c1 (stereo unspecified)	19.0	5.7	9.5	2.0	43.8*
O=C(CSc1ncnc2c1oc1ccccc12)Nc1cc(Cl)ccc1Cl	-2.5	-0.2	-4.7	4.8	-3.6
CCC12CN3CC(C)(CN(C1)C31C(=O)Nc3ccccc31)C2=O (stereo unspecified)	5.1	2.0	12.3	6.2	6.2
Cc1cccc(N2C(=O)c3ccccc3NC2c2c(C)nn(C3CCS(=O)(=O)C3)c2Cl)c1 (stereo unspecified)	-11.2	-1.6	-5.5	-16.7	-9.5
O=C(NCCc1ccccc1Cl)c1oc(=O)c2ccccc2c1-c1ccccc1	18.8	13.1	43.6*	19.3	29.5
Cc1cc(OCC(=O)Nc2ccccc2C(=O)Nc2ccccc2)ccc1Cl	2.6	34.9*	3.6	20.8	-6.0
O=C1N[C@H]2CCCN(C(=O)CCCn3cccn3)[C@H]2CCCCCOc2ccccc21	7.3	0.6	20.5	12.0	3.2
O=C(Cn1cc(S(=O)(=O)Cc2ccccc2)c2ccccc21)NC1CCCCC1	17.3	-1.8	-179.0	30.2*	-9.8
Cc1cccc(N2CCN(C(=O)c3nnn(-c4ccc(F)cc4)n3)CC2)c1	13.7	6.1	25.0	19.7	56.0*
COc1c2c(cc3c1C(C(=O)Nc1ccc(C)c(C)c1)N(C)CC3)OCO2 (stereo unspecified)	-11.9	-1.3	-7.9	-24.0	-8.2
Cc1ccccc1C(=O)Nc1ccc2c(c1)C(=O)N(C)c1ccccc1O2	1.5	4.5	-2.7	9.1	40.2*
O=C(C1CCN(c2nc3ccccc3[nH]2)CC1)N1CCC(N2CCCCC2)CC1	-3.4	-1.7	-0.1	-1.6	-8.9
Cc1ccccc1C(=O)Nc1ccc2cn(C)nc2c1	1.2	0.7	7.9	5.2	21.8
CCN1CCN(c2ccc(C(=O)OC)cc2NC(=O)c2sc3ccccc3c2Cl)CC1	0.2	-0.9	14.6	0.8	0.4
CC(C)(C)C(=O)Cn1c(=O)n(CC2CCC(C(=O)NC3CCCC3)CC2)c(=O)c2ccccc21 (stereo unspecified)	0.0	4.6	17.1	-6.6	-0.9
COc1ccc(-c2nc(-c3cccc(-c4ccn[nH]4)c3)no2)cc1F	8.5	-3.2	-37.8	-9.1	-11.3
Cc1ccc(C(=O)Nc2nnc3n2CCCS3)cc1	-16.4	-0.2	-3.9	4.2	32.0*
CC(C)Cn1c(=O)c2nscc2n(CC(=O)Nc2ccc(F)cc2F)c1=O	15.9	-0.8	-0.3	36.0*	7.9
O=C1CC2C3CCC(=O)c4c(O)ccc(c43)C2(O)c2cccc(O)c21 (stereo unspecified)	46.9*	10.4	-0.3	34.6*	36.9*
COCC(=O)N1CCCC(c2nc(N)ncc2-c2ccc(F)cc2)C1 (stereo unspecified)	-2.8	-0.1	7.2	18.9	0.7
CC(=O)Nc1ccc(NC(=O)c2ccc3c(c2)CC(c2ccccc2)OC3=O)cc1 (stereo unspecified)	21.0	21.9	22.4	33.8*	-0.4
CC(C)(C)c1ccccc1NC(=O)COc1cnc2ccccc2n1	2.3	-0.4	9.5	0.7	3.0
CCOc1ccccc1CNC(=O)CCCN1C(=O)C(c2ccccc2)Oc2cccnc21 (stereo unspecified)	10.2	0.0	-6.5	1.4	-4.0
O=C(CCCCn1c(=O)c2ccccc2n(CC(=O)Nc2ccc(F)cc2)c1=O)NCCc1ccccc1	46.7*	14.8	25.6	19.2	9.0

Assay outcomes: PubChem, Buhrlage Lab, Dana-Farber Cancer Institute and Novartis Institutes for BioMedical Research (Cambridge, Mass)
